# Laboratory results taken from PMC6919601, “Identification of Plasmodium dipeptidyl aminopeptidase allosteric inhibitors by high throughput screening” (PLoS ONE, 2019).
# Among all 110,000 compounds or so, about 230 (0.21%) showed an effect of 50% or more. The entries come from a sample that favours strong results as a whole.
# Molecular target: DPAP1 (Plasmodium falciparum, UniProt Q8IIJ9)
# Assay: primary screen, percent inhibition; read by cleavage of a fluorogenic dipeptide substrate; higher = more effect of the substance
# Design: species or system P. falciparum D10 trophozoite lysates; single well
# 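Note: 30 min substrate incubation versus DMSO and 10 µM JCP410 controls.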
# DPAP1, sequence (Q8IIJ9 whole entry, looked up): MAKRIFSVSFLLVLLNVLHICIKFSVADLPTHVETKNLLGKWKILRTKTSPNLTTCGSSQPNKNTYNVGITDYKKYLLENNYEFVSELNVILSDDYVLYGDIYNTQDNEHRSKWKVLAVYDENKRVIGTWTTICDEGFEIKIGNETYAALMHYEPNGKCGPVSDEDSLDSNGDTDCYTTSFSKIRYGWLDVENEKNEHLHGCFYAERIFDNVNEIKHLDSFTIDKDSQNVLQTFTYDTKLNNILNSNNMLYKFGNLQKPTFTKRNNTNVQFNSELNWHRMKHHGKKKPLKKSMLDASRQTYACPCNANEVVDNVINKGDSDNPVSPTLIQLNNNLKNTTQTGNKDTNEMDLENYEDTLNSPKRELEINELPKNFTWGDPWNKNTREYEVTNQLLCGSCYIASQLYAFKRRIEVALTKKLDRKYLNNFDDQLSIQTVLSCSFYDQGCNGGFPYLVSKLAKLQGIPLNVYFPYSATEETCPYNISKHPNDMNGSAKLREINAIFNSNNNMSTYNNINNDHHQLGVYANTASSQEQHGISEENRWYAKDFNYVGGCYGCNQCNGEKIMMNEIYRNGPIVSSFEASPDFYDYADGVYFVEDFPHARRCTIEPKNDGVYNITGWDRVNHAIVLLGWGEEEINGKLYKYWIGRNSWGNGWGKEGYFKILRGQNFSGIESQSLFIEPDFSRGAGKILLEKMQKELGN
row,Structure (SMILES),% Inhibition @ 10 uM
1,O=C(NCc1ccc2c(c1)OCO2)c1noc2c1COc1ccccc1-2,73.5%
2,CC1C(C#N)=C(SCC(=O)c2ccc(Cl)cc2)N=C2CC(C)(C)CC(O)=C21 (centres unmarked),45.5%
3,O=C(NC1CCCCC1)C1CC(c2ccccc2F)=NO1 (centres unmarked),7.39%
4,Cc1ccc(-n2c(=S)[nH]c3sc4c(c3c2=O)CCCCC4)cc1,11.5%
5,Cc1cccc(NC(=O)C2CC3CCC2C3)n1 (centres unmarked),-2.66%
6,CCN(CC)C(=O)CSc1nc2c(c(C(F)(F)F)c1C#N)CCC2,5.64%
7,CC(C)Cc1c(C#N)c(N)nc(S)c1C#N,78.5%
8,Oc1c2nc(S)nc-2cnn1-c1ccccc1,87.4%
9,CCc1nnc(NC(=O)CSc2nc(C(F)(F)F)cc(C)c2C#N)s1,59.2%
10,COc1cc(CN2CCc3c([nH]c4ccccc34)C2)cc2c1OCO2,-5.11%
11,CN1C(=O)c2ccccc2C(C(=O)NCCN2CCc3ccccc3C2)C1c1cn(C)c2ccccc12 (centres unmarked),-7.27%
12,CCOC(=O)CSc1nc(N)c(C#N)c(CC)c1C#N,20.6%
13,Cc1nsc2ccc(Cl)cc12,55%
14,CN1CSC2=C(C#N)C(c3ccccc3Cl)CC(=O)N2C1 (centres unmarked),56.6%
15,COCCN1C(=O)/C(=C/c2ccccc2)S/C1=N\c1ccccc1,-4.21%
16,COc1cc2c(NCc3ccccc3)cc(O)c(CC(=O)Nc3ccccc3)c2cc1OC,66.3%
17,CP(=O)(O)c1nc2ccccc2s1,-2.44%
18,COc1ccc(C2CC(=O)N3CN(CCC(C)C)CSC3=C2C#N)cc1OC (centres unmarked),46.8%
19,Cc1cccc(C)c1-n1c(C)cc(/C=C2\NC(=O)NC2=O)c1C,4.83%
20,Cc1sc2ncn(CC(=O)NC3CCCC(C)C3C)c(=O)c2c1S(=O)(=O)N1CCC(C)CC1 (centres unmarked),-4.67%
21,CCc1c(C#N)c(N)nc(S)c1C#N,74.5%
22,O=C1C(c2ccccc2)=C(c2ccccc2)C(=O)N1O,3.25%

row,Structure (SMILES),% Inhibition @ 10 uM
1,Nc1nc(S)nc2sc3c(c12)CCN(Cc1ccccc1)C3,54.1%
2,CC1(C)Cc2c(c(N3CCOCC3)nc3sc(C(=O)N4CCCCC4)c(N)c23)CO1,3.93%
3,Cc1cc(-c2ccc(O)cc2)nc2ccc3ccccc3c12,-1.97%
4,O=C(Cc1nnc(-c2ccc(Br)cc2)o1)NC1CCN(Cc2ccccc2)CC1,2.28%
5,CCOC(=O)/C(C#N)=C/c1c(Oc2ccccc2OC)nc2ccccn2c1=O,-5.1%
6,COc1ccc(CNC(=O)Cn2ncn3cccc3c2=O)cc1,-5.15%
7,OC(c1ccccc1)c1nc2ccccc2[nH]1 (centres unmarked),3.87%
8,COc1ccc(C(=O)Sc2nc(C)cc(C)n2)cc1,54.6%
9,CC(C)Oc1ccccc1/C=C1\SC(=N)N(c2nccs2)C1=O,50.1%
10,N#CC1=C2SCN(Cc3ccccc3)CN2C(=O)CC1c1cccc2ccccc12 (centres unmarked),51.5%
11,CCOC(=O)C1=NNC2C(=O)N(c3ccc(F)cc3)C(=O)C12 (centres unmarked),-5.48%
12,C=CCOCC(O)CSc1nc(C)cc(C)n1 (centres unmarked),3.48%
13,O=C(COc1ccccc1)NC(Cc1c[nH]c2ccccc12)C(=O)O (centres unmarked),10.2%
14,O=C(Cn1ncc2c3ccccc3nc-2c1O)N1CCC(c2ccccc2)C1 (centres unmarked),2.36%
15,CCCCN(CC)C(=O)c1noc2c1COc1ccccc1-2,-1.72%
16,Cc1ccc(NC(=O)C(CC(C)C)N2Cc3ccccc3C2=O)nc1 (centres unmarked),-0.234%
17,Nc1c(C(=O)Nc2ccccn2)sc2nc(-c3cccs3)cc(C(F)(F)F)c12,-5.07%
18,CC(=O)NCCSc1nc(-c2cccs2)cc(-c2ccc(F)cc2)c1C#N,5.65%
19,c1ccc(C(CCNC2CN3CCC2CC3)c2ccccc2)cc1 (centres unmarked),-0.0908%
20,Cc1cc(S(=O)(=O)N2CCC(n3c(O)nc4ccccc43)CC2)ccc1-n1cnnn1,-0.671%
21,CCOc1cc(C2c3c(oc4ccccc4c3=O)C(=O)N2c2nc(C)c(C(C)=O)s2)ccc1O (centres unmarked),-0.828%
22,C=C(C)COc1ccc2cc(-c3nc4ccccc4s3)c(=O)oc2c1,6.22%

row,Structure (SMILES),% Inhibition @ 10 uM
1,O=C(Nc1ccc([N+](=O)[O-])cc1)c1ccc(-c2ccccc2)cc1,2.62%
2,CC1C(C#N)=C(SCc2ccccc2)N=C2CC(C)(C)CC(O)=C21 (centres unmarked),55.4%
3,CC[C@H](C)[C@H](NC(=O)Cc1ccncc1)C(=O)N[C@@H](CCc1ccccc1)C(=O)CO,-4.17%
4,CCC(C(=O)Nc1nc2nc(C)cc(O)n2n1)c1ccccc1 (centres unmarked),0.401%
5,Cc1ccccc1-n1cc(-c2ccc3c(c2)OCO3)nc1S,83.7%
6,CC(=O)N/C(=C\c1ccccc1)C(=O)Nc1ccc(Cl)cc1,-6.99%
7,O=C1C(S(=O)c2ccc(Cl)cc2)=C(O)c2cccc3cccc1c23 (centres unmarked),77.5%
8,COc1ccc(C2=N/C(=C\C=C\c3ccccc3)C(=O)O2)cc1,7.01%
9,Cn1c(=O)c2c(nc(CN3CCc4ccccc4C3)n2CCCc2ccccc2)n(C)c1=O,59.1%
10,CC(C)CCOc1ccc(C(=O)CCNC(CC(C)C)C(=O)O)cc1 (centres unmarked),30.1%
11,Cc1cccc(Cc2c(C)nc3c(C(=O)NCCc4ccccc4)cnn3c2C)c1,-16.3%
12,Cc1cc(-c2ccc(C)c(S(=O)(=O)N3CCN(CCOc4ccc(Cl)cc4)CC3)c2)on1,-5.87%
13,Cc1cccc(NC(=O)CSc2nc(-c3cccs3)cc(C(F)(F)F)c2C#N)n1,18.3%
14,COc1ccc(-c2cc(-c3ccc(OC)cc3)c3c(N)c(C(N)=O)sc3n2)cc1,19.8%
15,O=C(NCC1CCCO1)C1CCCN(S(=O)(=O)N2CCC3(CC2)OCCO3)C1 (centres unmarked),-1.67%
16,Cc1cc(C(F)(F)F)nn1CC(=O)Nc1sc2c(c1C#N)CCCCC2,2.76%
17,O=C(CC1SC(=O)N(Cc2cccc3ccccc23)C1=O)Nc1nccs1 (centres unmarked),-2.82%
18,CCCCCOc1ccc(C2NC(C(=O)O)CS2)cc1 (centres unmarked),-2.54%
19,CC(C)C(=O)NC(c1ccc(Cl)cc1)c1ccc2cccnc2c1O (centres unmarked),-8.88%
20,CCOC(=O)c1c(C)nc(S)c(C#N)c1-c1ccccc1,57.1%
21,c1ccc(Cc2c[nH]c3ccccc23)cc1,0.736%
22,Cc1ccc(-c2nc3cnn(-c4ccccc4)c(O)c-3n2)cc1,2%

row,Structure (SMILES),% Inhibition @ 10 uM
1,COc1ccccc1CNC(=O)c1c2c(nn1C)-c1ccccc1SC2,8.62%
2,Cc1ccc(-c2csc(N)n2)cc1,20.7%
3,CCCNc1nc(-c2ccc(C)cc2)cs1,3.33%
4,COc1ccccc1CNC(=O)[C@H](CCSC)N1Cc2ccccc2C1=O,2.93%
5,CC1CC2(C)CC(C(=O)O2)C1C(=O)O (centres unmarked),-1.76%
6,N#Cc1c(C(F)(F)F)cc(-c2cccs2)nc1SCC(=O)Nc1ccccn1,2.44%
7,CC(C)OCCCNC(=O)c1noc2c1COc1ccccc1-2,58.6%
8,COc1ccc(-n2c(SCC(=O)N3CCOCC3)nc3sc4c(c3c2=O)CCC4)cc1,9.91%
9,O=C1/C(=C/c2ccc(F)cc2)CCC1C1CCCC1 (centres unmarked),23.4%
10,COc1ccc2cc3cc(C(=O)NCCCN4CCN(C)CC4)sc3nc2c1,1.22%
11,O=c1oc2c3c(c(Cl)cc2c2c1CCCC2)OCN(Cc1ccco1)C3,4.13%
12,CCOc1ccc(-c2cc(NC(=O)Cn3ncc4c(=O)oc5ccc(C)cc5c43)on2)cc1,-5.25%
13,c1ccc(CSc2nccn2Cc2ccccc2)cc1,-1.97%
14,Cc1cc(/C=C2/SC(=O)N(C(C)C)C2=O)c(C)n1-c1ccncc1,-0.68%
15,CCCCNc1cc(O)c(CC(=O)Nc2ccccc2)c2cc(OC)c(OC)cc12,25.7%
16,O=[N+]([O-])c1ccc(CSc2ccc(Cl)cc2)cc1,2.22%
17,Cc1ccc(C(C)C)c(Oc2nc3ccccn3c(=O)c2/C=C(\C#N)C(=O)NCc2ccccc2)c1,-1.43%
18,CCC(=O)/N=c1/n(C)c2ccccc2n1CCOc1ccccc1,0.512%
19,O=C(NCc1ccc(F)cc1)c1noc2c1COc1ccccc1-2,69.7%
20,N#CC1=C2SCN(C3CCCC3)CN2C(=O)CC1c1ccc(Cl)cc1 (centres unmarked),55.3%
21,Cc1nc(NC(=O)COc2ccc(C(C)(C)C)cc2)ccc1Br,-7.81%
22,CCOc1ccc(-c2nn3c(-c4cc(OC)c(OC)c(OC)c4)nnc3s2)cc1,56.2%

row,Structure (SMILES),% Inhibition @ 10 uM
1,Cc1nnc2c(Oc3ccc(-c4ccccc4)cc3)nc3ccccc3n12,-7.23%
2,CCN1C(=O)C(=CNc2ccc3c(c2)-c2ccccc2C3)C(=O)N(CC)C1=O,-0.996%
3,CCOC(=O)c1cc(-c2ccccc2)n(CCC(=O)N2CCCC(C)C2)c1C (centres unmarked),1.2%
4,COc1ccccc1C(=O)Nc1cccc(F)c1,-5.29%
5,Cc1cc(C(F)(F)F)nn1CC(=O)Nc1sc2c(c1C(N)=O)CCCCC2,54.5%
6,CCCNC(=O)c1cc2ncc(Br)cn2n1,1.04%
7,CCCCCc1nc(N)c(C#N)c(-c2ccccc2)c1CCCC,-5.9%
8,CCOC(=O)C1=C(c2ccccc2)Nc2ncnn2C1c1cccc(O)c1 (centres unmarked),3.8%
9,CN(C)c1ccc(-c2c(C#N)c(N)nc(S)c2C#N)cc1,7.55%
10,Cc1nc2scc(C)n2c(=O)c1S(=O)(=O)N1CCc2ccccc2C1,-0.984%
11,CCCN1CCN(C(=O)Cn2cccc2C(=O)c2ccccc2)CC1,1.15%
12,COCCN1C(=O)/C(=C/c2ccc(C)cc2)S/C1=N\c1ccccc1,-11.1%
13,CCS(=O)(=O)c1nc(S(=O)(=O)c2ccc(Cl)cc2)c(N2CCOCC2)s1,-2.25%
14,Cc1sc2s[n+](CCCS(=O)(=O)O)c(C)c2c1C,-1.33%
15,Cc1ccc(C2C(C#N)=C(N)SC(N)=C2C#N)o1,47.9%
16,C#CCSc1nc(-c2ccccc2)cc(C(F)(F)F)c1C#N,-10.2%
17,Cc1ccc(C2CC(=O)N3CN(Cc4cccnc4)CSC3=C2C#N)cc1 (centres unmarked),43.8%
18,Cc1ccc(C2CC(=O)N3CN(CCc4ccccc4)CSC3=C2C#N)cc1 (centres unmarked),64%
19,CC(=O)C1=C(C)OC(N)=C(C#N)C1c1ccccc1[N+](=O)[O-] (centres unmarked),-1.29%
